The nature of assay [1]: sensitizers of A549 cells to miR-34 induction, primary screen, imaging, A549 dox-inducible miR-34, nuclei and caspase counts (AID 1347080). As to conditions: A549 miR-34 inducible, Hoechst nuclei count, 48 h.
The nature of assay [2]: survival rescue of mitochondrial mutant cells in low glucose, primary screen, MELAS cybrids, Rieske KO mouse fibroblasts, CellTiter-Glo (AID 1508586;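 active = mean z-score across replicates of 1.96 or higher in either the MELAS or the Rieske mutant cell line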;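 note: z relative to plate mean and SD of compound and empty wells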).
In assay [3] the target is NAD(+) hydrolase SARM1 (Homo sapiens) (UniProt Q6SZW1). The experiment in a line: SARM1 TIR NADase inhibitors, cell lysate, NAD-Glo luminescence (AID 1508614;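 active = compound whose remaining NAD level is above about 45 nM, limit read from the data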;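 note: higher remaining NAD means stronger inhibition of SARM1 NADase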). As to conditions: SAM-TIR HEK293T lysate NADase, at 1 µM, stronger effect = higher value.
A short description of assay [4]: viability rescue of complex I mutant cybrids, primary screen, cell-based, galactose medium, ATP luminescence (AID 1645843;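 active = z-score of at least 1.8 in each of two replicates, scored against plate mean and spread of sample wells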;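 note: positive z means more ATP and so rescue of galactose-driven cybrid death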). Particulars: complex I mutant cybrid cells, 72 h, stronger effect = higher value.
Assay [5] concerns the target Mitogen-activated protein kinase 7 (Homo sapiens) (UniProt Q13164). Description: ERK5 transactivation activators in reporter cells, primary screen, cell-based, HTS (AID 1508626;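 active = luciferase signal above three times the same-plate solvent-only control wells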;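 note: luciferase driven by Gal4-ERK5 fusion binding five Gal4 sites before minimal TATA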). Particulars: HeLa Gal4-ERK5 transactivation, 18 h, at 5 µM, stronger effect = higher value.
Setting [6] is: stronger effect = lower value, cell number ratio, induced over uninduced.
Where [7] appears, read: measured here: relative caspase fold change +Dox/-Dox.
Setting [8] is: measured here: total cells with miR-34 induction, stronger effect = lower value.
Setting [9] is: measured here: total cells without miR-34 induction.
The mark [10] stands for this setting: MELAS cybrid survival, CellTiter-Glo 48 h, stronger effect = higher value.
[11] abbreviates: Rieske KO mouse fibroblast survival, CellTiter-Glo 72 h.

Results on 16 compounds are retold here after PubChem BioAssay.

The structures appear in SMILES notation. “And” between values parts separate entries of the source, which are not always exact repeats. Equal values may be shown once. The source made the active and inactive calls.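 Rule for the calls, unless noted: active = compounds whose cell count with miR-34 switched on is under 0.7 times the count with it off; inactive = the rest.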

Sequence of Mitogen-activated protein kinase 7 (Homo sapiens) (Q13164 whole entry, looked up, the tested form may be a part): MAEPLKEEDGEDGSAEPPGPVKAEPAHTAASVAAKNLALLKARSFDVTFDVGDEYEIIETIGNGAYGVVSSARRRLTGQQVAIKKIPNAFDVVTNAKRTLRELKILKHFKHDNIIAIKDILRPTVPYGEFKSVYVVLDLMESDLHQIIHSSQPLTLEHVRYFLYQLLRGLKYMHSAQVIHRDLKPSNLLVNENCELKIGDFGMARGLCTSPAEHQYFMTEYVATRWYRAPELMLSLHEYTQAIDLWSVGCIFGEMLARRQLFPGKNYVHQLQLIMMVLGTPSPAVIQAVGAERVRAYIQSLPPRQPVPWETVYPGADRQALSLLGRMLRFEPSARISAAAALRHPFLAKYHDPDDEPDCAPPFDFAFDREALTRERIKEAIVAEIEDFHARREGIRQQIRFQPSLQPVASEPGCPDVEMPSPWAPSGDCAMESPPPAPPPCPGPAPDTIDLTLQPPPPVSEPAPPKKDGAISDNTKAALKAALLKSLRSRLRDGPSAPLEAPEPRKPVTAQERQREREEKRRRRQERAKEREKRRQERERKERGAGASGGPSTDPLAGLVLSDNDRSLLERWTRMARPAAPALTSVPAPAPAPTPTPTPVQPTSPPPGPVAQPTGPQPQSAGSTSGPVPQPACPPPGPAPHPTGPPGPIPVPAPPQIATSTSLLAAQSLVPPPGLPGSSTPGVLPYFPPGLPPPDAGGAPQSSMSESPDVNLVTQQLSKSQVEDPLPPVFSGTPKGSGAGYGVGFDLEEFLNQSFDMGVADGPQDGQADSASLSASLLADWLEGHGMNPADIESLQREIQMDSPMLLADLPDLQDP
Sequence of NAD(+) hydrolase SARM1 (Homo sapiens) (Q6SZW1 whole entry, looked up): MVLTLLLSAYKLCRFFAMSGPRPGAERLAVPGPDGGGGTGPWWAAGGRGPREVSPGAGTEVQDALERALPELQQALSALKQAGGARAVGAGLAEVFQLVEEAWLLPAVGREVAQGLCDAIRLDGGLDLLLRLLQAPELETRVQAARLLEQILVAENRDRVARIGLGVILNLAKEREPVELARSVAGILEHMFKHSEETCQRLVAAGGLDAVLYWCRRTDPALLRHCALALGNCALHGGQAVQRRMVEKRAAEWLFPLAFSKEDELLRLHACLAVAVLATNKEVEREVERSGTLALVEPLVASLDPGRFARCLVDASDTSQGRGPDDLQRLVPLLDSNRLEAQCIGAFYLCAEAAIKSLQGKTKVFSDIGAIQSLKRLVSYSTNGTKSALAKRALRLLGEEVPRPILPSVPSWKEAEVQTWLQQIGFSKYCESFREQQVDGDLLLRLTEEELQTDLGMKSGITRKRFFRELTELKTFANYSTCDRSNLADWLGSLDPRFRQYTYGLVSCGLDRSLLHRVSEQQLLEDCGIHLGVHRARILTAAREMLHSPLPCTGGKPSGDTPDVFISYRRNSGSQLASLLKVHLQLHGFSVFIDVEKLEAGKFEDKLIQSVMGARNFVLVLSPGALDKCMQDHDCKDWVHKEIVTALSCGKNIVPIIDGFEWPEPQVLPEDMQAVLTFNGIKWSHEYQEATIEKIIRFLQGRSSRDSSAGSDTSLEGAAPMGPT

For `CCN1CC(CCN2CCOCC2)C(c2ccccc2)(c2ccccc2)C1=O` (stereo not given), the fold change in assay [1] (setting [6]) is 0.947 (inactive) and 1 (inactive); in assay [1] (setting [7]), 1.42 and 1.3. Moreover, the cell count in assay [1] (setting [8]) was 7960 and 7680; in assay [1] (setting [9]), 8400 and 7650. The z-score in assay [2] (setting [10]) is -0.295 (inactive) and -0.762 (inactive); in assay [2] (setting [11]), -0.241 and -0.506; in assay [4] it was 0.71 (inactive). In addition, the remaining NAD in assay [3] was 10 nM (inactive).

Regarding `O=C(O)CCC(=O)c1ccc(-c2ccccc2)cc1`, the fold change in assay [1] (setting [6]) was 0.889 (inactive) and 0.912 (inactive) and 0.859 (inactive); in assay [1] (setting [7]) it was 0.334 and 2.8 and 1.54. Moreover, the cell count is 8550 and 11300 and 9420 in assay [1] (setting [8]); 9620 and 12400 and 11000 in assay [1] (setting [9]). Also, the z-score in assay [2] (setting [10]) was 0.38 (inactive) and 0.679 (inactive); in assay [2] (setting [11]), 0.124 and 0.414; in assay [4], 0.975 (inactive). For the same compound, in assay [3], the remaining NAD is 10 nM (inactive). Besides, in assay [5], the luciferase signal is 68 AU (inactive).

For `CCOC(=O)OC(C)OC1=C(C(=O)Nc2ccccn2)N(C)S(=O)(=O)c2ccccc21` (stereo not given), the fold change in assay [1] (setting [6]) is 0.948 (inactive) and 0.916 (inactive) and 0.845 (inactive); in assay [1] (setting [7]) it was 1.05 and 0.416 and 1.29. Besides, the cell count is 9250 and 8630 and 9370 in assay [1] (setting [8]); 9750 and 9420 and 11100 in assay [1] (setting [9]). Besides, the z-score in assay [2] (setting [10]) is -0.123 (inactive) and 0.743 (inactive) and 0.745 (inactive); in assay [2] (setting [11]) it was -0.115 and 1.2 and 1.74; in assay [4] it was 0.855 (inactive) and 0.87 (inactive). For the same compound, in assay [3], the remaining NAD was 10 nM (inactive).

Turning to `NC(=NCCCCCCN=C(N)/N=C(\N)Nc1ccc(Cl)cc1)/N=C(\N)Nc1ccc(Cl)cc1`, the fold change in assay [1] (setting [6]) was 0.918 (inactive) and 0.785 (inactive); in assay [1] (setting [7]), 1.13 and 3.13. For the same compound, the cell count in assay [1] (setting [8]) is 1670 and 3350; in assay [1] (setting [9]), 1820 and 4270. The z-score in assay [2] (setting [10]) was -4.55 (inactive); in assay [2] (setting [11]), -0.0121. Besides, the luciferase signal in assay [5] was 32 AU (inactive).

On to `CC(Oc1c(Cl)cccc1Cl)C1=NCCN1` (stereo not given), for which the fold change in assay [1] (setting [6]) is 0.89 (inactive) and 0.878 (inactive) and 0.898 (inactive); in assay [1] (setting [7]), 0.839 and 1.76 and 1.47. Also, the cell count was 9080 and 9420 and 9240 in assay [1] (setting [8]); 10200 and 10700 and 10300 in assay [1] (setting [9]). In addition, the z-score in assay [2] (setting [10]) was -0.146 (inactive) and 0.131 (inactive); in assay [2] (setting [11]), -0.104 and -1.04; in assay [4], 0.71 (inactive) and 0.175 (inactive). In addition, the remaining NAD in assay [3] was 10 nM (inactive).

Regarding `COc1cc(N)c(Cl)cc1C(=O)NC1CCN(Cc2ccccc2)CC1`, the fold change in assay [1] (setting [6]) was 0.86 (inactive); in assay [1] (setting [7]), 0.965. For the same compound, the cell count worked out at 7810 in assay [1] (setting [8]) and 9080 in assay [1] (setting [9]). Also, the figures for the z-score in assay [2] (setting [10]) and in assay [2] (setting [11]) were 0.473 (inactive) and 0.069, respectively. In addition, in assay [5], the luciferase signal was 48 AU (inactive).

As for `COCc1c(C(C)C)nc(C(C)C)c(/C=C/[C@@H](O)C[C@@H](O)CC(=O)O)c1-c1ccc(F)cc1`, the fold change is 1.07 (inactive) in assay [1] (setting [6]) and 1.46 in assay [1] (setting [7]). The results for the cell count in assay [1] (setting [8]) and in assay [1] (setting [9]) were 1320 and 1240, respectively. Also, the z-score in assay [2] (setting [10]) is -1.23 (inactive); in assay [2] (setting [11]) it was -0.402; in assay [4], -2.23 (inactive).

Consider `Cn1c(=O)c2c(ncn2CCO)n(C)c1=O`, for which the values for the fold change in assay [1] (setting [6]) and in assay [1] (setting [7]) were 0.968 (inactive) and 1.24, respectively. For the same compound, the values for the cell count in assay [1] (setting [8]) and in assay [1] (setting [9]) were 8860 and 9160, respectively. Moreover, the z-score in assay [2] (setting [10]) is -0.0698 (inactive); in assay [2] (setting [11]), -0.0506. Further, the luciferase signal in assay [5] is 196 AU (active).

Regarding `O=c1cc(CO)occ1O`, the fold change in assay [1] (setting [6]) is 0.923 (inactive); in assay [1] (setting [7]), 0.344. The cell count in assay [1] (setting [8]) worked out at 9020; in assay [1] (setting [9]) it was 9780. Besides, the results for the z-score in assay [2] (setting [10]), in assay [2] (setting [11]) and in assay [4] were 0.152 (inactive), -0.154 and 1.06 (inactive), respectively.

Take `COc1ccc(C(=O)NCc2ccc(OCCN(C)C)cc2)cc1OC`: the fold change in assay [1] (setting [6]) was 0.832 (inactive) and 1.01 (inactive) and 0.841 (inactive); in assay [1] (setting [7]) it was 0.68 and 1.38 and 1.73. The cell count in assay [1] (setting [8]) was 8010 and 10500 and 9070; in assay [1] (setting [9]), 9630 and 10400 and 10800. For the same compound, the z-score in assay [2] (setting [10]) is 0.424 (inactive) and 1.16 (inactive); in assay [2] (setting [11]) it was -0.0117 and -0.161; in assay [4], 0.35 (inactive) and 0.59 (inactive). For the same compound, in assay [3], the remaining NAD was 14 nM (inactive).

For the compound `CC1(C)O[C@@H]2C[C@H]3[C@@H]4CCC5=CC(=O)CC[C@]5(C)[C@@]4(F)[C@@H](O)C[C@]3(C)[C@]2(C(=O)CCl)O1`, the fold change in assay [1] (setting [6]) was 0.774 (inactive); in assay [1] (setting [7]), 1.34. Further, the cell count came to 5550 in assay [1] (setting [8]) and 7170 in assay [1] (setting [9]). Further, the z-score is 0.0233 (inactive) in assay [2] (setting [10]) and 1.13 in assay [2] (setting [11]). Besides, in assay [5], the luciferase signal is 112 AU (inactive).

`CN(C/C=C/C#CC(C)(C)C)Cc1cccc2ccccc12`: the fold change was 0.935 (inactive) and 0.938 (inactive) in assay [1] (setting [6]); 4.07 and 1.16 in assay [1] (setting [7]). The cell count was 11600 and 9190 in assay [1] (setting [8]); 12400 and 9800 in assay [1] (setting [9]). Also, the z-score is 0.287 (inactive) and -0.488 (inactive) in assay [2] (setting [10]); -0.0957 and -0.937 in assay [2] (setting [11]); -1.48 (inactive) in assay [4]. Moreover, in assay [3], the remaining NAD was 10 nM (inactive). The luciferase signal in assay [5] was 52 AU (inactive).

On to `CN1CCCCC1CCN1c2ccccc2Sc2ccc(S(C)=O)cc21` (stereo not given), for which the fold change in assay [1] (setting [6]) was 0.812 (inactive) and 0.898 (inactive) and 0.879 (inactive); in assay [1] (setting [7]) it was 1.32 and 2.22 and 1.93. For the same compound, the cell count is 7930 and 7130 and 7860 in assay [1] (setting [8]); 9770 and 7940 and 8940 in assay [1] (setting [9]). For the same compound, the z-score in assay [2] (setting [10]) is 0.0731 (inactive) and 0.00466 (inactive); in assay [2] (setting [11]), -0.192 and -0.653; in assay [4], 0.175 (inactive) and 0.14 (inactive). In addition, the remaining NAD in assay [3] was 10 nM (inactive).

As to `C[n+]1ccccc1/C=N/O`, the fold change in assay [1] (setting [6]) was 0.951 (inactive) and 0.91 (inactive); in assay [1] (setting [7]), 1.53 and 0.982. Further, the cell count in assay [1] (setting [8]) is 10700 and 9130; in assay [1] (setting [9]) it was 11200 and 10000. The z-score in assay [2] (setting [10]) was 0.437 (inactive); in assay [2] (setting [11]), -0.00254; in assay [4], 0.085 (inactive). The remaining NAD in assay [3] is 10 nM (inactive). Besides, the luciferase signal in assay [5] was 84 AU (inactive).

As for `C[C@]12CCC(=O)C=C1C=C[C@@H]1[C@@H]2CC[C@@]2(C)[C@H]1CC[C@@]21CCC(=O)O1`, the fold change in assay [1] (setting [6]) was 0.826 (inactive); in assay [1] (setting [7]), 1.19. Moreover, the cell count in assay [1] (setting [8]) stood at 8530; in assay [1] (setting [9]), 10300. In addition, the z-score in assay [2] (setting [10]) was -0.57 (inactive) and -0.163 (inactive); in assay [2] (setting [11]) it was -0.749 and -0.289; in assay [4] it was -0.645 (inactive). For the same compound, the remaining NAD in assay [3] was 10 nM (inactive). Also, the luciferase signal in assay [5] is 40 AU (inactive).

For the compound `CN1C(C)(C)CCCC1(C)C`, the fold change was 0.888 (inactive) in assay [1] (setting [6]) and 1 in assay [1] (setting [7]). Also, the cell count in assay [1] (setting [8]) was determined as 9180; in assay [1] (setting [9]) it was 10300. Moreover, the z-score in assay [2] (setting [10]) was -0.15 (inactive); in assay [2] (setting [11]), 1.08. In addition, the luciferase signal in assay [5] was 68 AU (inactive).
